From PubChem BioAssay (NCI) come the findings set out here.

This is part of a sample that, as a whole, favours compounds with a hit. Of some 83,000 tested, about 20% had one in any assay.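 Note: values are percent growth. 100 is the growth of untreated cells, values between 100 and 0 indicate rising inhibition; between -100 and 0 indicates cell death.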 The source made the active and inactive calls. How the source made its calls: active means growth percent below 10; inactive means the rest.

The assay concerns MDA-MB-468 breast. The assay is described as follows: NCI-60 one-dose screen, 48 h (100 = growth as untreated, 0 = no growth, -100 = all killed). Particulars: 10 µM unless noted.
With `O=C1CCC(C(=O)NN(c2ccccc2)c2ccccc2)N1` (stereo not given), the growth was 94.5% (inactive).

For the compound `CCOC(=O)c1sc2nc(-c3cccc(O)c3)nc(N3CCOCC3)c2c1C`, the growth was 47.5% (inactive).

Turning to `O=C(O)c1ccc(NC(=O)c2cccc(Nc3ccnc(C(F)(F)F)c3)c2)cc1`, the growth is 108% (inactive).

Turning to `COc1ccc(-c2cc(-c3ccc(Cl)cc3)nc(SCCCCCCC(=O)NO)n2)cc1OC`, the growth is 55.2% (inactive).

`Cc1cc(C)c2nc(Nc3nc(C)c(C)c(=O)[nH]3)nc(C)c2c1`: the growth is -35.8% (active).

In the case of `CS(=O)(=O)Nc1ccc(OCc2nnc(-c3ccc(Cl)cc3)o2)c(F)c1`, the growth was 86.8% (inactive).

As to `COc1cc(-c2cc(/C=C/C(C)=O)[nH]n2)cc(OC)c1OC`, the growth was 54.5% (inactive).

With `CNC(=O)c1cn(C2CC2)c2cc(N3CCN(C(=O)c4cc(OC)c(OC)c(OC)c4)CC3)c(F)cc2c1=O`, the growth is 103% (inactive).

On to `CC(C)n1c(/C=C/[C@@H](O)C[C@@H](O)CC(=O)O)c(-c2ccc(F)cc2)c2ccccc21`, for which the growth is 81.7% (inactive).

For the compound `Cc1ccc(S(=O)(=O)Nn2c3c(cc(-c4nc5ccccc5s4)c2=O)CCCCCC3)cc1`, the growth is 110% (inactive).

For the compound `CCCCCN1C=C/C(=C\C(=O)N2CCCc3ccccc32)c2ccccc21`, the growth was 40% (inactive).

Take `CN(C)c1cccc2[nH]c(-c3[nH]ncc3Nc3ccnc(N)n3)nc12`: the growth is -67.5% (active).

Consider `O=C(Nc1cccc(C2=NCCN2)c1)c1ccc(N=Nc2ccc(C(=O)Nc3cccc(C4=NCCN4)c3)cc2)cc1`, for which the growth was 6.96% (active).

For `CC(C)(C)Nc1nc2c(OCCc3ccccc3)cccn2c1-c1ccc([N+](=O)[O-])cc1`, the growth is -19.5% (active).

Turning to `Nc1ccc(C(=O)CSc2nc3ccccc3[nH]2)cc1`, the growth is 93.2% (inactive).

With `Cc1ccc(-n2cc(/C=C/C(=O)c3ccc(S(C)(=O)=O)cc3)c(-c3ccc(S(C)(=O)=O)cc3)n2)cc1`, the growth is 106% (inactive).

In the case of `CN(C)CSc1nc2ccccc2s1`, the growth was 110% (inactive).

Turning to `CCOC(=O)/C=C1\S/C(=N\Nc2cc(=O)[nH]c3ccc(Cl)cc23)N(c2ccccc2)C1=O`, the growth was 80.8% (inactive).

Turning to `CCO/C=N/C1=C(C#N)C(c2ccc(OC)cc2)c2c(c3ccccc3n(C)c2=O)O1` (stereo not given), the growth was 105% (inactive).

In the case of `COc1ccc(-c2nn(-c3cccc(Cl)c3)cc2-c2cc(-c3ccccc3)nc(N)n2)cc1`, the growth was 30% (inactive).

Consider `C#C[C@H]1CCCCCC1O` (stereo not given in full), for which the growth was 99.3% (inactive).

Consider `COc1cc2c(cc1OC)CC[N+](CCC[N+](C)(C)C)=C2`, for which the growth is 103% (inactive).

As to `O=c1c2ccccc2sc2c(N3CCCC3)nc3ccccc3c12`, the growth is 98.6% (inactive).

For `COC1=CC(c2ccc[nH]2)=N/C1=C\c1[nH]c(C)c(C(=O)CCCCC(=O)NC(C)(C)C)c1C`, the growth was 33.9% (inactive).

As to `CC/C(=C(/c1ccc(OCCN(C)C)cc1)c1ccc(OC(=O)CCCCCCCCC(=O)c2c(C)[nH]c(/C=C3\N=C(c4ccc[nH]4)C=C3OC)c2C)cc1)c1ccccc1`, the growth is 53.4% (inactive).

Consider `CN1CCN(c2ccc(NC(=O)Nc3ccc4c(ccn4-c4cccc(C(N)=O)n4)c3)cc2C(F)(F)F)CC1`, for which the growth is 42.8% (inactive).

For `COc1ccc2c(c1)C(=O)c1c-2c(=O)n(CCCCCCC(=O)NO)c2ccccc12`, the growth is 6.84% (active).

Consider `COc1ccc(-c2nn(-c3cccc(Cl)c3)cc2-c2c(C#N)c(=O)n3[nH]c(-c4ccccc4)nc3c2C#N)cc1`, for which the growth is 97.6% (inactive).

Consider `CC(C)n1cc(C2=C(c3cccc4ccccc34)C(=O)NC2=O)c2cc(Br)ccc21`, for which the growth is 44.4% (inactive).

Turning to `O=c1c2cccc3c(Nc4c(F)cccc4F)ccc(c32)c2nc3ccccc3n12`, the growth was -33.5% (active).

In the case of `OCCNc1nc(Nc2ccc(C3=NN(c4cc(Cl)cc(Cl)c4)C(c4ccc(C(F)(F)F)cc4)C3)cc2)nc(N2CCOCC2)n1` (stereo not given), the growth was 66.7% (inactive).

Regarding `Cc1ccc(S(=O)(=O)N(CCc2ccc(Cl)cc2)S(=O)(=O)c2ccc(C)cc2)cc1`, the growth is 73.8% (inactive).

Regarding `CC1(C)CC[C@]2(C(=O)N3CCOCC3)CC[C@]3(C)C(=CC[C@@H]4[C@@]5(C)C/C(=C/c6ccco6)C(=O)C(C)(C)[C@@H]5CC[C@]43C)[C@@H]2C1`, the growth was 82.3% (inactive).

Take `COC[C@@]1(C)CC[C@]2(C)CC[C@]3(C)C(=CC[C@@H]4[C@@]5(C)CCCNC(C)(C)[C@@H]5CC[C@]43C)C2C1` (stereo not given in full): the growth is 50.9% (inactive).

With `CC1(C)N=C(N)N=C(N)N1c1ccc(CCc2ccccc2)c(Cl)c1`, the growth is -28.3% (active).

Consider `COc1cc(C(=O)Oc2ccccc2OC(=O)c2cc(OC)c(OC)c(OC)c2)cc(OC)c1OC`, for which the growth is 105% (inactive).

As to `Cc1cc(Cl)nc(N(CCNc2ccnc3cc(Cl)ccc23)Cc2ccco2)n1`, the growth is 29.9% (inactive).

With `CNC(=O)c1cc(Oc2ccc3c(c2)sc2nc(-c4ccc(Cl)c(C(F)(F)F)c4)cn23)ccn1`, the growth is 5.6% (active).

For the compound `COc1ccc(/C=C(\C#N)c2ccc([N+](=O)[O-])cc2)c2ccccc12`, the growth is 84.7% (inactive).

As to `Cc1ccc(-c2nc(C(Cl)Cl)nc3cc(C)nn23)cc1`, the growth was -37.7% (active).
